Each structure is given as a SMILES string. Activity calls are given as the source filed them.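 The calls were made as follows, unless noted: active = NADPH fluorescence slope more negative than the mean of all samples by about 3 SD, 99.7% confidence; inactive = the rest.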

Assay [1] in a line: inhibitors of TNFa-induced NFkB p65 translocation, primary screen, imaging, HUVEC, MLSMR starter and 10KST1 sets (AID 438;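 active = inhibition above 20% together with a positive visual image hit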;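 also: compound added about 3h40 before a 20 min TNFalpha stimulation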;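 as to inhibition: signal is the nuclear over cytoplasmic p65 intensity ratio per well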). To be noted: HUVEC TNFa-induced p65 nuclear translocation; cell count: measured here: nuclei count (cytotoxicity indicator), at 2.08 µM; inhibition: at 2 µM, stronger effect = higher value, 0% TNFa-plus-vehicle, 100% no-TNFa wells.
Assay [2] in a line: reduction of polyQ htt aggregates in cells – imaging, exon1htt(103Q)mCFP cells, high-content imaging, primary screen (AID 483;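 active = visual image review flags a hit and inhibition of aggregation exceeds 20%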;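 also: compound exposure lasted 3 days before fixation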;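 as to nuclei count: percent of the per-plate median nuclei count of sample wells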). Particulars: exon1htt(103Q)mCFP cell line, aggregate imaging, at 2 µM; inhibition of aggregation: stronger effect = higher value; nuclei count: measured here: cell count, toxicity.
The nature of assay [3]: endothelial E-selectin expression blockers – imaging, HUVEC, immunofluorescence, MLSMR starter and 10KST1 sets, primary screen (AID 487;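 active = visually confirmed hit in the image check and inhibition above 20%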;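 as to inhibition: signal is fraction of cell area covered by stained E-selectin grains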;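 as to nuclei count: 100% = median nuclei count of all wells on the same plate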). To be noted: HUVEC TNFalpha-induced E-selectin immunofluorescence imaging, at 2 µM; inhibition: stronger effect = higher value; nuclei count: measured here: cell number, toxicity.
Assay [4] deals with Voltage-gated potassium channel subunit beta-2 (Rattus norvegicus) (UniProt P62483). Put plainly: inhibitors of rat Kvbeta2 reductase activity – biochemical, NADPH fluorescence, primary screen (AID 622;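 active = fluorescence slope higher than the sample average by over 3 SD, cut at about -0.22 in these data, passing the limit was not always enough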;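 also: slope of raw intensity against log time taken from 70 to 1610 s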). To be noted: recombinant KvBeta, 4-cyanobenzaldehyde reduction, at 10 µM, stronger effect = higher value.
Chain of Voltage-gated potassium channel subunit beta-2 (Rattus norvegicus) (P62483 whole entry, looked up): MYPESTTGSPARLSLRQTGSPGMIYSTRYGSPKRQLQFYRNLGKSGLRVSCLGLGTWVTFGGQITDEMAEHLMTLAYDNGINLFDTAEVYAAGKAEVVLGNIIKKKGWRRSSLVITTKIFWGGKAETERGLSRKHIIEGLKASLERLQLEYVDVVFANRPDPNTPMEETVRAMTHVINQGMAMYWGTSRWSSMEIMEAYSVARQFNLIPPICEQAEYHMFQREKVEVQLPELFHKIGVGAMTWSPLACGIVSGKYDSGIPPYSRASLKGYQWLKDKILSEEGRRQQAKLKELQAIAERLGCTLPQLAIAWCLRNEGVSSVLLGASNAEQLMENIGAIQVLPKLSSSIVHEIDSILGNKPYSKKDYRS
Assay [5] has the same target. The assay is described as follows: enhancers of rat Kvbeta2 NADPH turnover – biochemical, NADPH fluorescence, primary screen (AID 623).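 Also: fluorescence intensity change per second fitted from 20 to 320 s.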 Particulars: Recombinant KvBeta, NADPH fluorescence decrease slope, 10 min; at 10 µM; stronger effect = lower value.
Assay [6] has as its target Alpha-2C adrenergic receptor (Homo sapiens) (UniProt P18825). The assay is described as follows: compounds altering alpha2C-coupled GIRK flux – cell-based, HEK293 alpha2C/GIRK1/2, thallium flux, primary screen (AID 624;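 active = fluorescence slope after compound addition differing from the mean of all screened samples at 99.7% confidence, in either direction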;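 also: slope of fluorescence ratio to pre-addition baseline per second over 15 to 24 s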). To be noted: thallium flux BTC fluorescence, at 10 µM, actives lie on both sides.
Assay [7] is described as follows: blockers of RIG-like receptor reporter activation – cell-based, Sendai virus stimulus, luciferase, 10K MLSCN set, TLR/RLR signaling modifier project, primary screen (AID 602276;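 active = inhibition at or above 50% at 10 µM; inactive = inhibition below 50%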;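 also: firefly luciferase from ISG56 promoter only with Renilla not read in this screen; 0% = Sendai virus plus DMSO and 100% = medium plus DMSO without virus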). Particulars: HEK293 RL24 IRF3 luciferase reporter, at 10 µM, stronger effect = higher value.
Assay [8] can be described thus: TLR3 IRF3 reporter activation blockers – cell-based, poly I:C stimulus, luciferase, 10K MLSCN set, primary screen (AID 602277;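 active = inhibition of the reporter signal at or above 50%; inactive = inhibition below 50%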). Particulars: HEK293-TLR3 RL24 IRF3 luciferase reporter, at 10 µM, stronger effect = higher value.

Chain of Alpha-2C adrenergic receptor (Homo sapiens) (P18825 whole entry, looked up): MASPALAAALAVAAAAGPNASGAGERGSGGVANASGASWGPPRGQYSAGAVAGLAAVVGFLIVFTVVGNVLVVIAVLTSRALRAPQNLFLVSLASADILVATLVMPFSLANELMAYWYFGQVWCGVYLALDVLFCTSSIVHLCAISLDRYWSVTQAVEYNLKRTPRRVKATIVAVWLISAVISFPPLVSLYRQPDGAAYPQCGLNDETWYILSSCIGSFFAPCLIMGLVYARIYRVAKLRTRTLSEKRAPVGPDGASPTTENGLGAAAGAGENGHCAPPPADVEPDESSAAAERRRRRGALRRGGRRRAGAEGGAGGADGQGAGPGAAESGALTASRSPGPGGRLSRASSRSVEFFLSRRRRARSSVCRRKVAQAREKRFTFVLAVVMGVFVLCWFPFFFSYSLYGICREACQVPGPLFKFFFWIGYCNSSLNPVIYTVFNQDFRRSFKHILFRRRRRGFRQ

Regarding `CCCc1cc(=O)[nH]c(SCc2ccccc2)n1`, in assay [1], the cell count was 651. Moreover, the inhibition in assay [1] was 6.7% (inactive); in assay [3] it was -110% (inactive); in assay [7], 9.4% (inactive); in assay [8], 30% (inactive). Further, in assay [2], the inhibition of aggregation is -3.9% (inactive). Besides, the nuclei count in assay [2] was 99.8%; in assay [3] it was 101%. Moreover, the fluorescence slope in assay [4] was -0.6 (inactive). Moreover, the NADPH fluorescence slope in assay [5] was -1.1e-07 (inactive). For the same molecule, the slope in assay [6] was 0.00614 (inactive).
In the case of `O=C(NC1CCCCC1)N(Cc1ccccc1)Cc1ccco1`, in assay [1], the cell count turned out to be 482. In addition, the inhibition in assay [1] was 6.5% (inactive); in assay [3] it was -214% (inactive); in assay [7] it was -9.22% (inactive); in assay [8], 11.3% (inactive). In assay [2], the inhibition of aggregation is 0.2% (inactive). Further, the nuclei count was found to be 90.9% in assay [2] and 128% in assay [3]. In addition, in assay [4], the fluorescence slope was -0.4 (inactive). Further, in assay [5], the NADPH fluorescence slope was 6.8e-05 (inactive). Moreover, the slope in assay [6] is 0.00512 (inactive).
Consider `Cc1ccc(-c2noc(CCC(=O)N3CCN(c4cccc(C(F)(F)F)c4)CC3)n2)cc1`, for which the cell count in assay [1] was found to be 647. In addition, the inhibition was 7.6% (inactive) in assay [1], -36.9% (inactive) in assay [3], 9.01% (inactive) in assay [7] and 6.71% (inactive) in assay [8]. Besides, in assay [2], the inhibition of aggregation is -10.2% (inactive). Further, the results for the nuclei count in assay [2] and in assay [3] were 95.8% and 111%, respectively. Besides, the fluorescence slope in assay [4] is -0.391 (inactive). Also, in assay [5], the NADPH fluorescence slope is -5.4e-05 (inactive). Further, the slope in assay [6] is 0.00562 (inactive).
For the molecule `CCOC(=O)C1C2C=CC3(CN(c4cccc(Cl)c4)C(=O)C13)O2` (stereo not drawn), in assay [1], the cell count came to 656. In addition, the inhibition was -0.3% (inactive) in assay [1], -11.3% (inactive) in assay [3], 13.2% (inactive) in assay [7] and 44.5% (inactive) in assay [8]. Further, the inhibition of aggregation in assay [2] was 8.1% (inactive). In addition, the figures for the nuclei count in assay [2] and in assay [3] were 105% and 110%, respectively. The fluorescence slope in assay [4] was -0.398 (inactive). For the same molecule, in assay [5], the NADPH fluorescence slope is 9e-06 (inactive). Further, the slope in assay [6] was 0.0053 (inactive).
As to `O=C(COC(=O)C1CC(=O)N(c2ccccc2)C1)c1ccccc1` (stereo not drawn), the cell count in assay [1] is 603. Moreover, the inhibition in assay [1] was 2.4% (inactive); in assay [3], -21% (inactive); in assay [7], -13.2% (inactive); in assay [8], -4.16% (inactive). For the same molecule, the inhibition of aggregation in assay [2] was -21% (inactive). Also, the figures for the nuclei count in assay [2] and in assay [3] were 99.9% and 123%, respectively. Besides, in assay [4], the fluorescence slope is -0.604 (inactive). Further, in assay [5], the NADPH fluorescence slope was -2.9e-05 (inactive). Also, the slope in assay [6] was 0.00601 (inactive).
Take `COc1ccccc1C(=O)N1CCN(C(=O)COc2cccc(C)c2)CC1`: the cell count in assay [1] was found to be 430. In addition, the inhibition in assay [1] is -5.5% (inactive); in assay [3], -52.5% (inactive); in assay [7], 14% (inactive); in assay [8] it was 23.5% (inactive). For the same molecule, the inhibition of aggregation in assay [2] is 11.7% (inactive). The nuclei count in assay [2] stood at 94.2%; in assay [3], 102%. The fluorescence slope in assay [4] is -0.288 (inactive). For the same molecule, the NADPH fluorescence slope in assay [5] was -5.4e-05 (inactive). Besides, the slope in assay [6] is 0.00401 (inactive).
Take `CC1(C)CC(=O)c2cnc(NC(=O)Cc3ccc(Cl)cc3)nc2C1`: the cell count in assay [1] worked out at 382. Besides, the inhibition in assay [1] is -0.3% (inactive); in assay [3], -20.1% (inactive); in assay [7] it was -25% (inactive); in assay [8] it was 18.3% (inactive). The inhibition of aggregation in assay [2] was -0.3% (inactive). Besides, the results for the nuclei count in assay [2] and in assay [3] were 97.2% and 115%, respectively. Besides, the fluorescence slope in assay [4] is -0.485 (inactive). Moreover, the NADPH fluorescence slope in assay [5] is -4.8e-05 (inactive). The slope in assay [6] is 0.00659 (inactive).
Turning to `COc1ccc(CNc2nc(NCc3ccc(OC)cc3)n(S(C)(=O)=O)n2)cc1`, in assay [1], the cell count stood at 292. The inhibition in assay [1] is -0.9% (inactive); in assay [3] it was 47% (inactive); in assay [7] it was 2.7% (inactive); in assay [8], -1.73% (inactive). Besides, the inhibition of aggregation in assay [2] is 26% (inactive). For the same molecule, the values for the nuclei count in assay [2] and in assay [3] were 86.3% and 95.3%, respectively. The fluorescence slope in assay [4] is -0.626 (inactive). The NADPH fluorescence slope in assay [5] is -1.8e-05 (inactive). Further, the slope in assay [6] is 0.00366 (inactive).

The values are drawn from PubChem BioAssay.
